SMARCA2 act: SMARCA2 (BRM) function activators, primary screen, cell-based, luminescence, high throughput; MG213 cells, MMTV-luciferase reporter, dexamethasone, overnight; activation, % at 9.1 µM; hit rate 1% among 370,000; AID 652017, 2013; in the data active = activation above about 7.8%
KLK7 zymogen act: proKLK7 zymogen activators, primary screen, biochemical, fluorescence intensity; hit rate 0.9% among 370,000; Kallikrein-7 (Homo sapiens), P49862; AID 652039, 2013; activation, % at 7 µM; purified proKLK7, EDANS-DABCYL substrate fluorescence; 100% is mature enzyme control, 0% vehicle;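 active = activation above the mean of all tested compounds plus 3 SD, computed per campaign excluding outliers beyond control limits, cut at about 13% in these data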
Target sequence (P49862 whole entry, looked up): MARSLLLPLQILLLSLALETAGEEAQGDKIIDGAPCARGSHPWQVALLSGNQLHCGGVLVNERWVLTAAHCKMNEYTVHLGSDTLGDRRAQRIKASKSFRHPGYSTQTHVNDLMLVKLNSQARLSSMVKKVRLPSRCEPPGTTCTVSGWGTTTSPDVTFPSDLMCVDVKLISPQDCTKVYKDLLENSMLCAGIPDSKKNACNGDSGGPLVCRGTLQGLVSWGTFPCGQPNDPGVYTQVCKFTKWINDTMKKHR
FXN GAA850 act: FXN promoter activators, primary screen, cell-based, luciferase luminescence, HEK293 lucGAA850; HEK293 lucGAA850 FXN promoter luciferase reporter, 24 h; percent of 10 µM SAHA response; activation, % at 6 µM; hit rate 0.56% among 360,000; AID 540364, 2011;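 active = activation above the average of all compounds screened plus 3 SD, cutoff fixed separately per campaign, cut at about 7.5% in these data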
FAS-TE inh: FAS thioesterase domain inhibitors, primary screen, biochemical, fluorescence intensity, uHTS. inhibition, % at 15 µM. hit rate 0.67% among 360,000. Fatty acid synthase (Homo sapiens), P49327. recombinant FAS-TE, OMFH fluorogenic substrate, fluorescence endpoint;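 active = compounds whose normalised, plate-corrected inhibition of enzyme fluorescence in the single-dose primary screen is 50% or more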
FAS-TE inh conf: FAS thioesterase domain inhibitors, confirmation, biochemical, fluorescence intensity, single concentration; AID 624325, 2012; recombinant FAS-TE, OMFH fluorogenic substrate; shares compounds with FAS-TE inh; inhibition, % at 15 µM; hit rate 45% among 2,300;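 active = compounds inhibiting the enzyme by at least 50% at 15 µM in any one of the replicates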
Large screens that a line does not name were inactive (follow-up assays come after a bar, where shown). An excerpt weighted towards active compounds, which were near 2.9% of everything screened.

O=C1c2ccccc2NC(c2cccc(F)c2)N1Cc1ccccc1 (stereo unspecified)	none
COc1cccc(NC(=O)COc2c(F)c(F)c(C(F)(F)F)c(F)c2F)c1	FAS-TE inh 58 | FAS-TE inh conf 37
Nc1ccc2c(c1)C(=O)c1ccccc1-2	none
COC(=O)c1cc2c(s1)-c1cc(F)ccc1OC2	none
Cc1nc2ccc([N+](=O)[O-])cc2c(=O)n1Cc1ccc(F)cc1	FAS-TE inh 71 | FAS-TE inh conf 75
O=C(c1[nH]c(C(F)(F)F)nc1-c1ccccc1)N1CCc2c([nH]c3ccccc23)C1	none (no result: FXN GAA850 act)
CC(C)N(Cc1c(O)ccc2c(=O)c(-c3ccc(Cl)cc3)coc12)C(C)C	none
CCN(Cc1ccccc1)C(=O)COC(=O)c1cc(Cl)nc(Cl)c1	FAS-TE inh 55 | FAS-TE inh conf 66
O=C1C(=Cc2cn(-c3ccccc3)nc2-c2ccc(OCc3ccccc3)cc2)SC(=S)N1CCS(=O)(=O)O	FAS-TE inh 71 | FAS-TE inh conf inactive
COc1cc(OC)c(NC(=O)CCNS(=O)(=O)c2cc(Br)cnc2N)cc1Cl	none
O=C(/C=C/c1cccc([N+](=O)[O-])c1)N1CCN(c2ccccn2)CC1	FAS-TE inh 51 | FAS-TE inh conf inactive
Cc1ccc([N+](=O)[O-])cc1NC(=O)CCCOc1ccccc1	FAS-TE inh 68 | FAS-TE inh conf 32
Cc1cccc(Oc2ccc(S(=O)(=O)N3CCCCC3)cc2NC(=O)C2=COCCO2)c1	FAS-TE inh 65 | FAS-TE inh conf inactive
COc1cccc(CNC(=O)CCC(=O)N2CCSc3ccccc32)c1OC	none
CC(C)COc1ccc(-c2nn(-c3ccccc3)cc2/C=C2/SC(=S)N(CC(=O)O)C2=O)cc1	FAS-TE inh 78 | FAS-TE inh conf inactive
COC(=O)c1c(NC(=O)Cn2cc([N+](=O)[O-])cn2)sc2c1CCC2	FAS-TE inh 51 | FAS-TE inh conf inactive
COc1cccc(C(=O)NC2CC3CCCC(C2)N3CC(=O)Nc2ccccc2C(F)(F)F)c1 (stereo unspecified)	none
COc1ccc(-c2coc3cc(OC(=O)N4CCOCC4)ccc3c2=O)cc1	none
COc1ccc([N+](=O)[O-])cc1NC(=O)c1ccc(CN(c2ccc(C)c(C)c2)S(C)(=O)=O)cc1	FAS-TE inh 68 | FAS-TE inh conf inactive
N#Cc1c(-c2ccccc2)c(-c2ccccc2)nn(CC(=O)NNC(=O)Nc2ccccc2)c1=O	none
O=C(O)CCN(CC(=O)c1ccc(Cl)cc1)S(=O)(=O)c1ccc([N+](=O)[O-])cc1	FAS-TE inh 75 | FAS-TE inh conf 72
CCc1ccc([C@H]2[C@@H]3C(=O)C[C@@H]4C(=O)N(C5CCCCC5)C(=O)[C@@H]4[C@@H]3CN2S(=O)(=O)c2ccc(C)cc2)cc1	FAS-TE inh 72 (no result: FXN GAA850 act) | FAS-TE inh conf inactive
COC(=O)CSc1nnnn1-c1cccc2ccccc12	none
CCOC(=O)c1c(NC(=O)CSc2nc3cccnc3n2C)sc(C(C)=O)c1C	FAS-TE inh 79.6 (no result: SMARCA2 act, KLK7 zymogen act) | FAS-TE inh conf inactive
COc1cccc(NC(=O)c2cc([N+](=O)[O-])ccc2NC(=O)CNCC2CCCO2)c1 (stereo unspecified)	FAS-TE inh 52 | FAS-TE inh conf 57
COc1cccc(NC(=O)C2CCCN2C(=O)NCc2ccccc2)c1 (stereo unspecified)	none (no result: FXN GAA850 act, FAS-TE inh)
Cc1c(C(=O)c2ccc(Cl)c(Cl)c2)cnc2cc3c(cc12)OCO3	none
Cc1ccc(NC(=O)c2cc(-c3ccco3)on2)cc1C	none
COc1ccc(-c2cc(C(=O)Nc3cc(OC)c(OC)c(OC)c3)[nH]n2)c(C)c1	none
Cc1cnc2cc([N+](=O)[O-])ccc2n1	none
COc1ccc(Nc2nc(N)nc(CSc3nnc(N)s3)n2)cc1	none
CCCCNC(=S)Nc1cc([N+](=O)[O-])ccc1C	FAS-TE inh 51 | FAS-TE inh conf 37
COc1cc(NC(=O)c2cc3nc(-c4ccccc4)cc(-c4ccccc4)n3n2)cc(OC)c1OC	FAS-TE inh 52 | FAS-TE inh conf inactive
CCc1ccc([C@H]2[C@@H]3C(=O)C[C@@H]4C(=O)N(C)C(=O)[C@@H]4[C@@H]3CN2S(=O)(=O)c2ccc(C)cc2)cc1	none (no result: FXN GAA850 act)
O=C(O)CCCC(=O)NCCc1cccc(Cl)c1	none
CCn1c(SCC(=O)NC2CCCCC2C)nnc1-c1ccc(OC)cc1 (stereo unspecified)	none
COc1ccccc1C(=O)N/C(=C/c1ccccc1)C(=O)NC(CCSC)C(=O)O (stereo unspecified)	none
COc1ccc(CN(Cc2cc3cccc(C)c3n3nnnc23)C(=O)N2CCOCC2)cc1	FAS-TE inh 50 | FAS-TE inh conf 47
O=C(OCC(=O)N1CCc2ccccc2C1)c1cccc([N+](=O)[O-])c1	FAS-TE inh 56 | FAS-TE inh conf 67
Nc1cccc(Nc2ncnc3ccccc23)c1	none
NS(=O)(=O)OCCCCCc1ccccc1	none
CCOC(=O)N1CCN(c2nc3ccccn3c(=O)c2C=O)CC1	none
N#Cc1cccc(-n2c(-c3ccccc3)nnc2-c2ccccc2)c1C#N	FAS-TE inh 58 | FAS-TE inh conf inactive
O=C(CCc1ccccc1)Nc1cccc([N+](=O)[O-])c1	none
O=C(/C=C/c1cccc([N+](=O)[O-])c1)N1CCN(S(=O)(=O)c2cccs2)CC1	FAS-TE inh 77 | FAS-TE inh conf 83

Screens: PubChem BioAssay, several laboratories
